Among all 360,000 compounds or so, about 2,100 (0.58%) were called active.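 How the source made its calls: active means inhibition at 20 µM, scaled to each plate's controls, above about 33% (limit read from the data); inactive means the rest.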 Many of the other results were omitted from the sample, so actives are more common in it than they were.

The experiment deals with 26S proteasome non-ATPase regulatory subunit 14 (Homo sapiens) (UniProt O00487). Put plainly: inhibition of 26S proteasome subunit Rpn11 – biochemical, fluorescence polarization, uHTS, primary screen (AID 588493). The note with it: human 26S proteasome, Ub4-pepOG fluorescence polarization; at 20 µM; active compounds read high; 20S core pre-blocked with epoxomicin. (In general: Fluorescence polarisation rises when a labelled molecule tumbles more slowly, as on binding a larger partner.)
Chain of 26S proteasome non-ATPase regulatory subunit 14 (Homo sapiens) (O00487 whole entry, looked up): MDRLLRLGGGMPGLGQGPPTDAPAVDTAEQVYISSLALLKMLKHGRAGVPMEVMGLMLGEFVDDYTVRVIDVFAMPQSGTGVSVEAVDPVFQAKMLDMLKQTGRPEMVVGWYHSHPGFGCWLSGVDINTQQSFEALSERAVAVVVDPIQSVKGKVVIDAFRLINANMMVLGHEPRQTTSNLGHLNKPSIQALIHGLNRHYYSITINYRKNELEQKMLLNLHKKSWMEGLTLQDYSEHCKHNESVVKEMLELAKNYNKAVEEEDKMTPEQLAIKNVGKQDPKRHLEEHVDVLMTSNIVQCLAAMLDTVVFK
As for `COc1ccc(Cc2cc(-c3ccc(F)cc3)n[nH]c2=O)cc1`, the inhibition – broadly, the change of the read-out against control, counted positive when it falls – is -2% (inactive).

Consider `CCCCc1ccc(NC(=O)CN2C(=O)NC(Cc3ccccc3)C2=O)cc1` (stereo not drawn), for which the inhibition is -0.4% (inactive).

Consider `CC(C)C(NC(=O)c1cccc(S(=O)(=O)N2CCOCC2)c1)C(=O)NCCc1ccccn1` (stereo not drawn), for which the inhibition was -2.1% (inactive).

For the molecule `COc1ccc(N(CCC(=O)NCCc2ccccc2)S(=O)(=O)c2ccc(C)cc2C)cc1`, the inhibition was 3.7% (inactive).

Take `Cc1cc(OCC(=O)NCC(O)c2ccccc2)c2c(C)c(C)c(=O)oc2c1` (stereo not drawn): the inhibition is -2.1% (inactive).

Take `COc1ccc2cc(C(=O)C3CCCN(C(=O)c4sc(C)nc4C)C3)ccc2c1` (stereo not drawn): the inhibition is 5.8% (inactive).

For the molecule `COCCCNC(=S)NCCNc1nc2cc(C)c(C)cc2cc1C#N`, the inhibition was -1.6% (inactive).

As for `Cc1sc2nc(COC(=O)C(NC(=O)c3ccc(Cl)cc3Cl)C(C)C)[nH]c(=O)c2c1C` (stereo not drawn), the inhibition is 56.9% (active).

For `CCOc1ccc(-c2c(C)n([O-])c3c([n+]2=O)CCCC3)cc1`, the inhibition was 3% (inactive).

With `COc1cccc(/C=N/NC(=O)c2[nH]nc3c2CCc2ccccc2-3)c1O`, the inhibition is 52.1% (active).

In the case of `CCC(C)C(CO)NC(=O)/C=C/[C@H]1O[C@@H](n2cnc3c(NC(=O)c4ccccc4)ncnc32)[C@H](O)[C@@H]1O` (stereo partly drawn), the inhibition is -5.5% (inactive).

With `Cc1ccc(S(=O)(=O)N2[C@@H](c3ccc(Br)cc3)C(C(=O)O)=C[C@H]2CC2CCCC2)cc1`, the inhibition is 14.1% (inactive).

Regarding `CCS(=O)(=O)C1=NSC2=NC(=O)/C(=C\c3ccc(OS(=O)(=O)c4ccccc4)cc3)C(=N)N21`, the inhibition is 22.6% (inactive).

Regarding `Cc1nnc(N(Cc2ccco2)C(=O)c2ccno2)s1`, the inhibition is 15% (inactive).

On to `CN1CCNC(=O)C1CC(=O)N1CC=C(c2ccc(F)cc2)CC1` (stereo not drawn), for which the inhibition was -2.3% (inactive).

Turning to `CC(C)(C)NC(=O)CSc1nnc(NC(=O)CCc2ccccc2)s1`, the inhibition is 2.2% (inactive).

As for `Cc1cc2cc(CNC(=O)c3cccs3)ccc2[nH]1`, the inhibition was 3.4% (inactive).

For `C/C(=N/Nc1nc(-c2ccccc2)c(CC(=O)O)s1)c1ccccc1`, the inhibition is 57.8% (active).

Turning to `CC(=O)Nc1ccc(NC(=O)CSCc2cnn(-c3ccccc3)c2-n2cccc2)cc1`, the inhibition is -1.2% (inactive).

In the case of `C=CC1=C(C(=O)O)N2C(=O)[C@@H](NC(=O)/C(=N/OCC(=O)O)c3csc(N)n3)[C@H]2SC1`, the inhibition is 45.1% (active).

Regarding `O=C(OCc1cc2ccccc2[nH]c1=O)c1cccnc1`, the inhibition was 93.5% (active).

In the case of `COC(=O)c1ccc(CNC(=O)c2ccc3oc(C(C)C)nc3c2)cc1`, the inhibition is -13.2% (inactive).

Consider `Cc1cc(/C=C2/SC(=O)N(CC(=O)N3CCCC3)C2=O)ccc1N1CCOCC1`, for which the inhibition was 59.6% (active).

As for `O=P(c1ccc2c(c1)OCCO2)(N1CCOCC1)N1CCOCC1`, the inhibition was 2.8% (inactive).

For the molecule `COC(=O)[C@]1(C)CCC[C@@]2(C)C3CC[C@]4(OC(C)=O)C[C@@]3(CCC21)CC4=NO` (stereo partly drawn), the inhibition is 0.3% (inactive).

In the case of `O=C1c2ccccc2S(=O)(=O)c2cc(N3CCN(c4ccccn4)CC3)ccc21`, the inhibition was 40.2% (inactive).

Regarding `CCN(CC)CCn1c2c(c(SCC(=O)Nc3ccc(C(C)C)cc3)nc1=O)CCC2`, the inhibition is 0.3% (inactive).

`Cc1nnc(SCc2nc3ccccc3nc2C)s1`: the inhibition was -1.4% (inactive).

Regarding `CC(C)=CCN1CCN(CCCc2ccccc2)CC1CCO` (stereo not drawn), the inhibition was -5% (inactive).

Regarding `CC(C)(C)NC(=O)NC(=O)CN1CCC(Cc2ccccc2)CC1`, the inhibition is 2.6% (inactive).

As to `CC(C)CC(NC(=O)C1CCCN1C(=O)[C@@H](C)NC(=O)OCc1ccccc1)C(=O)NCC(N)=O` (stereo partly drawn), the inhibition is -2.1% (inactive).

As for `Cc1ccc(NC(=O)CN2CCc3ccccc3C2)cc1C`, the inhibition is 7.2% (inactive).

On to `O=C(c1cc(-c2ccc(Cl)s2)nc2ccccc12)N1CCOCC1`, for which the inhibition is -0.8% (inactive).

Regarding `Cc1ccc(NC(=O)CN2CCc3ccccc3C2)cc1`, the inhibition was 90.1% (active).

`CC(C)(C)C(=O)Nc1c(Br)c(C2CC2)nn1-c1ccccc1`: the inhibition is 9.6% (inactive).

As for `COc1ccc(S(=O)(=O)N(C)C[C@H]2OCc3cnnn3CCCC(=O)N([C@H](C)CO)C[C@H]2C)cc1`, the inhibition is -6.2% (inactive).

As to `CCC(=O)N1CCc2cc(S(=O)(=O)NC(C(=O)N3CCc4ccccc4C3)C(C)C)ccc21` (stereo not drawn), the inhibition is 1.1% (inactive).

For `Nc1nonc1-n1nnc(C(=O)N/N=C/c2cc(Br)ccc2O)c1CSC1=NCCS1`, the inhibition is 43.6% (active).

With `CC(C)CC1C(=O)N(Cc2cn(CC3CCCCC3)nn2)CCS(=O)(=O)N1Cc1ccc(-c2ccc(Cl)cc2)cc1` (stereo not drawn), the inhibition was -2.7% (inactive).

For the molecule `Cc1ccc(S(=O)(=O)N2CCCC2C(=O)OCc2nc3sc(C)c(C)c3c(=O)[nH]2)cc1` (stereo not drawn), the inhibition is -0.8% (inactive).

With `N#Cc1ccc(C(=O)Nc2cccc3cccnc23)c(F)c1`, the inhibition was 102% (active).

Turning to `CC(=O)N(O)CCCCCNC(=O)CCC(=O)N(O)CCCCCNC(=O)CCC(=O)N(O)CCCCCNC(=O)CCC(=O)O`, the inhibition was -7% (inactive).

In the case of `COc1cccc(CNC(=O)C2CCN(S(=O)(=O)c3cccc4cccnc34)CC2)c1`, the inhibition is 7.6% (inactive).

Regarding `CCCCN(CC)C(=O)c1ccccc1Oc1ccccc1`, the inhibition was -5% (inactive).

For `Cc1ccc2cc(C#N)c(NCCNC(=S)NCCCN3CCOCC3)nc2c1`, the inhibition is 50.7% (active).

Regarding `CCC(C)Sc1nc(C)nc2c1c(=O)n(C)c(=O)n2C` (stereo not drawn), the inhibition is 2% (inactive).

For `Cc1ccc2c(CN3CCN(S(=O)(=O)c4ccccc4C(F)(F)F)CC3)cc(=O)oc2c1`, the inhibition was 3.9% (inactive).

For the molecule `COCCCNC(=O)Cn1c(=O)n(Cc2ccccc2Cl)c(=O)c2cc(OC)c(OC)cc21`, the inhibition was -0.4% (inactive).

Take `O=C(OCc1cc(Cl)ccc1OC(F)F)c1cccnc1`: the inhibition was 9.5% (inactive).

For `COc1ccc(NC(=O)Cn2c(-c3ccc(OC)cc3)cn(-c3ccc(C)cc3)c2=O)cc1`, the inhibition is 43.4% (active).

With `N#Cc1c(-c2ccc(Cl)cc2)c2c([nH]c1=S)CCCC2`, the inhibition is 10.1% (inactive).

`COc1ccc(CCNC2=C(Cl)C(=O)N(Cc3ccccc3)C2=O)cc1OC`: the inhibition was -4.9% (inactive).

As for `Cc1ccc(NC(=O)CN(C)Cc2ccc(F)cc2)c([N+](=O)[O-])c1`, the inhibition was -8.1% (inactive).

Turning to `COC(=O)C1=C(C)NC2=C(C(=O)c3ccccc32)C1c1ccc(-c2ccc(C(=O)O)cc2)o1` (stereo not drawn), the inhibition was 67.4% (active).

Regarding `Cc1cc(OCC(=O)Nc2nccs2)c2c(C)c(C)c(=O)oc2c1`, the inhibition is 61.1% (active).

As for `CCCC1C(c2ccccc2)C(C#N)(C#N)C2(C#N)CC1(N)NC2=O` (stereo not drawn), the inhibition is 3% (inactive).

For `CCCCc1nnc(NC(=O)CS(=O)(=O)Cc2ccccc2)s1`, the inhibition was 5.2% (inactive).

For the molecule `CCCc1cc(=O)[nH]c(SCC(=O)Nc2sc3c(c2C#N)CCCC3)n1`, the inhibition was 2% (inactive).

As for `CCOc1ccc(-n2c(O)c(/C=N/c3ccnn3Cc3ccncc3)c3ccccc3c2=O)cc1`, the inhibition is 76.5% (active).

Consider `C=CC1=C(C(=O)O)N2C(=O)[C@@H](NC(=O)/C(=N\OCC(=O)O)c3csc(N)n3)[C@H]2SC1`, for which the inhibition is -0.3% (inactive).

As for `CC1Cc2ccccc2N1S(=O)(=O)c1cccc(C(=O)NCC(c2ccco2)N2CCCC2)c1` (stereo not drawn), the inhibition was 5.2% (inactive).

With `COc1cc(OC)cc(C(=O)NCCCn2ccnc2)c1`, the inhibition was 0.7% (inactive).

As for `CCOc1ccc(N/C(N)=N/c2nc(C)c(C)c(=O)[nH]2)cc1`, the inhibition is -8.8% (inactive).

Regarding `O=c1c2ccccc2ncn1CCc1ccncc1`, the inhibition is 1.2% (inactive).

For the molecule `COc1cccc(Nc2nnc(SCC(=O)N3CC(=O)Nc4ccccc43)s2)c1`, the inhibition is 0.5% (inactive).

For `CN1CCN(c2ccc(NC(=O)c3cc(Cl)c4c(c3)OCCO4)cc2)CC1`, the inhibition was -0.3% (inactive).

Turning to `CCc1noc(C)c1C(=O)N1CCN(S(=O)(=O)c2cccc(C(F)(F)F)c2)CC1`, the inhibition was 0% (inactive).

`O=C(NCc1ccco1)C1CCCN(S(=O)(=O)c2cnc[nH]2)C1` (stereo not drawn): the inhibition was -5.5% (inactive).
